Source: PubChem
Platelet DG rel – platelet dense granule release activity. inhibition, %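 (compounds screened at 7.5 µM in platelet-rich plasma)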. human platelet-rich plasma, SFLLRN dense granule ATP release, luminescence. hit rate 0.22% among 300,000;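 active = mean replicate score, as percent of positive control, at or above 50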
SENP8 block-1 – SENP8 (human) protease inhibition | Q96LD8 | hit rate 0.64% among 360,000 | AID 602440 | inhibition, % at 20 µM | recombinant SENP8, Nedd8 substrate fluorescence; in the data active = inhibition mostly above about 40%, no sharp cut-off; inactive = mostly below about 27%
Target sequence (Q96LD8 whole entry, looked up): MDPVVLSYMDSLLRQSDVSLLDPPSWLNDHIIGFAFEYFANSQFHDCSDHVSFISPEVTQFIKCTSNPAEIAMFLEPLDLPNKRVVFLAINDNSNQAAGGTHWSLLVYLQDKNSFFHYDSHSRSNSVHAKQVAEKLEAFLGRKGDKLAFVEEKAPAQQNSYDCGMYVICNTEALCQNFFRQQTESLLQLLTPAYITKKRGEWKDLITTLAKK
SENP8 block-2 – inhibitors of human SENP8 protease; Q96LD8; purified SENP8, Z-RLRGG-aminoluciferin cleavage, luminescence; inhibition, % at 10 µM; hit rate 1.2% among 330,000; AID 2540; in the data active = inhibition above about 50%
SENP7 block – blocks the human protease SENP7; recombinant SENP7, Z-RLRGG-aminoluciferin luminescence, 40 min; inhibition, % at 5 µM; hit rate 1.5% among 330,000; AID 434973;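 active = inhibition above about 50% at the single test dose, limit read from the data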
Target sequence (Q9BQF6 706-1050 limits assumed): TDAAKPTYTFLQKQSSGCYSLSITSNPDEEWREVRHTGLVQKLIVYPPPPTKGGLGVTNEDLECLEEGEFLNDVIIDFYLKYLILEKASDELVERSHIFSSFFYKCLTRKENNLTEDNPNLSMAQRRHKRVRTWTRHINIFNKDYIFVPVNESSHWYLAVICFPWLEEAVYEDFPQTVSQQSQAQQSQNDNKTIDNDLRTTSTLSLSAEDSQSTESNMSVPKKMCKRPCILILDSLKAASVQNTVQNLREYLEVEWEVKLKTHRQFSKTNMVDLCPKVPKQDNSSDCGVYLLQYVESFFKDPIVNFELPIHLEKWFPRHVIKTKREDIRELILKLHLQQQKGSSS
SENP6 inh – inhibitors of human SENP6 protease | inhibition, % at 10 µM | AID 2599 | hit rate 1.8% among 330,000 | Recombinant SENP6 catalytic domain, aminoluciferin luminescence;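 active = inhibition above about 50% at the single tested dose, limit read from the data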
SENP8 confirm – confirmation of human SENP8 protease inhibitors | shares compounds with SENP7 block | Recombinant SENP8, Z-RLRGG-aminoluciferin luminescence, 60 min | inhibition, % at 12.5 µM | hit rate 40% among 6,200;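 active = mean inhibition across replicates above about 50%, limit read from the data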
SENP6 conf – confirmation of human SENP6 protease inhibitors; recombinant SENP6, Z-RLRGG-aminoluciferin luminescence; shares compounds with SENP7 block; inhibition, % at 12.5 µM; hit rate 58% among 6,200
SENP7 confirm – human SENP7 inhibition, confirmed. AID 488917. shares compounds with SENP7 block. inhibition, % at 12.5 µM. hit rate 69% among 6,200. recombinant SENP7, Z-RLRGG-aminoluciferin luminescence, 40 min
Casp3 select – selectivity test for SENP inhibitors: human caspase-3 inhibition; purified caspase-3, Z-DEVD-aminoluciferin luminescence, 60 min; inhibition, % at 12.5 µM; hit rate 60% among 6,200; AID 488918; shares compounds with SENP7 block;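 active = mean inhibition above about 50%, limit read from the data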
Luc interf – counter-screen for SENP inhibitors: luminescence interference. shares compounds with SENP7 block. Pre-incubated SENP8/Z-RLRGG-aminoluciferin, luciferase luminescence interference. inhibition, % at 12.5 µM. hit rate 39% among 6,200. AID 488919;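 active = mean inhibition above about 50% when retested at one dose, limit read from the data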
Of the large screens only hits and unclear results are named; the others gave an inactive call (follow-up assays come after a bar, where shown). An excerpt weighted towards active compounds, which were near 2.4% of everything screened.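 The calls were made as follows, unless noted: active = mean inhibition above about 50% in the one-dose retest (limit read from the data); inactive = the rest.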

COc1cccc(-c2ncn(CCc3ccccc3OC)c2C(C)C)c1	none (no result: Platelet DG rel, SENP8 block-2, SENP7 block, SENP6 inh)
COc1ccc(Cn2cc(CN3CC(N4CCSCC4)CS3(=O)=O)nn2)cc1 (configuration not stated)	none (no result: Platelet DG rel, SENP8 block-2, SENP7 block, SENP6 inh)
CN1N=C(/C=C/c2ccccc2)CCC1=O	SENP8 block-2 61, SENP7 block 73, SENP6 inh 69 | SENP8 confirm 60 | SENP6 conf 63 | SENP7 confirm 92 | Casp3 select 89 | Luc interf 68
Fc1ccc(-c2noc(-c3ccc4c(c3)CCO4)n2)cc1	SENP8 block-2 67.5, SENP7 block 96.2, SENP6 inh 78.5 | SENP8 confirm inactive | SENP6 conf 53.1 | SENP7 confirm inactive | Casp3 select 71.2 | Luc interf inactive
CSc1cccc(NC(=O)/C=C/c2ccc(Cl)cc2)c1	SENP7 block 59, SENP6 inh 66 | SENP8 confirm 54 | SENP6 conf 59 | SENP7 confirm 84 | Casp3 select inactive | Luc interf 51
CCN(CC)c1ccc(/C=N/NC(=O)c2ccco2)c(O)c1	SENP7 block 63, SENP6 inh 59 | SENP8 confirm inactive | SENP6 conf 59 | SENP7 confirm 86 | Casp3 select 60 | Luc interf 65
c1ccc(-c2nccc3ccccc23)cc1	none
COc1cccc(-c2nc3ccccc3s2)c1	SENP8 block-2 95, SENP7 block 96, SENP6 inh 92 | SENP8 confirm 96 | SENP6 conf 98 | SENP7 confirm 102 | Casp3 select 95 | Luc interf 95
Nn1c(-c2cccs2)nc2sc3c(c2c1=O)CCCC3	SENP8 block-2 71, SENP7 block 59, SENP6 inh 90 | SENP8 confirm inactive | SENP6 conf 70 | SENP7 confirm 90 | Casp3 select 60 | Luc interf inactive
Cc1occc1-c1nnc(SCC(=O)NC2CCC(C)CC2)o1 (configuration not stated)	none (no result: Platelet DG rel)
O=C(Nc1ccc2c(c1)OCCO2)C(=O)c1c[nH]c2ccccc12	SENP8 block-2 82.1, SENP7 block 99.4, SENP6 inh 86.8 | SENP8 confirm 78.8 | SENP6 conf 78.3 | SENP7 confirm 101.2 | Casp3 select 86.2 | Luc interf 92.0
O=c1oc(-c2cc3ccccc3o2)nc2sc3c(c12)CCCC3	none
O=C(O)c1cc(O)c2c(c1)C(=O)c1cc(O)cc(O)c1C2=O	SENP6 inh 51.9 | SENP8 confirm 67.0 | SENP6 conf 60.0 | SENP7 confirm 84.3 | Casp3 select inactive | Luc interf 72.1
Cc1cc(N/N=C/c2cccc(Cl)c2)nc(-n2nc(C)cc2C)n1	none
Cc1ccccc1-c1nc2sc3c(c2c(=O)o1)CCC3	SENP8 block-2 83, SENP7 block 79, SENP6 inh 88 | SENP8 confirm inactive | SENP6 conf inactive | SENP7 confirm 53 | Casp3 select inactive | Luc interf inactive
Cn1c2ccccc2c(=O)c2ccc(-c3ccc4c(c3)OCO4)cc21	SENP8 block-2 58, SENP7 block 73, SENP6 inh 72 | SENP8 confirm inactive | SENP6 conf 53 | SENP7 confirm 79 | Casp3 select 55 | Luc interf inactive
COc1cc2ccc(-c3ccc4ccccc4n3)cc2cc1OC	none (no result: Platelet DG rel, SENP8 block-2, SENP7 block, SENP6 inh)
CN(C)c1ccc(/C=C(\C#N)c2ccccc2)cc1	none (no result: Platelet DG rel, SENP8 block-2, SENP7 block, SENP6 inh)
O=C(COc1ccc2c(c1)CCC2)Nc1ccccn1	SENP8 block-2 95.5, SENP7 block 98.8, SENP6 inh 96.9 | SENP8 confirm 97.0 | SENP6 conf 97.5 | SENP7 confirm 101.1 | Casp3 select 96.7 | Luc interf 96.1
COc1ccc([C@H]2N[C@]3(CCCN(Cc4ccccc4)C3=O)[C@H]3C(=O)N(Cc4ccccc4)C(=O)[C@@H]23)cc1	none (no result: Platelet DG rel, SENP8 block-2, SENP7 block, SENP6 inh)
COc1cccc(C=Nc2cccc3c(=O)[nH][nH]c(=O)c23)c1O	SENP8 block-2 64.6, SENP7 block 93.1, SENP6 inh 67.1 | SENP8 confirm inactive | SENP6 conf inactive | SENP7 confirm inactive | Casp3 select inactive | Luc interf inactive
CCOC(=O)c1c2c3c(cccc3n(C)c1=O)C(=O)c1ccccc1-2	none
Cc1[nH]c2ccc(C(=O)OCC(=O)NC3(C#N)CCCCC3)cc2c1C	none
CC(=O)c1sc(N/N=C\c2ccc(N(C)C)cc2)nc1C	SENP7 block 82, SENP6 inh 77 | SENP8 confirm inactive | SENP6 conf 54 | SENP7 confirm 95 | Casp3 select inactive | Luc interf inactive
O=[N+]([O-])c1ccc(COn2nnc3ccccc32)cc1	none
Fc1ccc2c(Cl)c(-c3nnc(-c4cccs4)o3)sc2c1	SENP7 block 69 | SENP8 confirm inactive | SENP6 conf inactive | SENP7 confirm inactive | Casp3 select inactive | Luc interf inactive
COc1ccc(S(=O)(=O)N(C)C[C@H]2Oc3c(NC(=O)CCC(F)(F)F)cccc3C(=O)N([C@H](C)CO)C[C@@H]2C)cc1	none (no result: Platelet DG rel)
N/C(=N\OC(=O)c1ccc(Cl)cc1)c1[nH]ncc1Br	Platelet DG rel 52.3, SENP8 block-2 96.4, SENP7 block 99.9, SENP6 inh 99.9 | SENP8 confirm 97.9 | SENP6 conf 98.3 | SENP7 confirm 101.2 | Casp3 select 97.5 | Luc interf 97.6
CC(=O)c1ccc(S(=O)(=O)Oc2ccc(-c3ccc(C(=O)O)cc3)cc2)cc1	none
CC1Cc2ccccc2N1C(=O)c1ccc(Br)o1 (configuration not stated)	none (no result: SENP8 block-2, SENP7 block, SENP6 inh)
COc1ccc(C(=O)NC2CC2)cc1OC1CCN(Cc2ccc(F)cc2Cl)CC1	none
O=C(CSc1nc2ccccc2s1)N/N=C/c1ccc(C(=O)O)cc1	none
COc1cc(CN2CC(=O)N(c3cc(Cl)ccc3C)C2=S)cc(OC)c1OC	none
O=C1CC/C=C\C[C@@H](CC(=O)N(CCO)Cc2ccccc2)C(=O)N[C@H](Cc2c[nH]c3ccccc23)CO1	none (no result: Platelet DG rel)
Cc1ccc(/C(N)=N/OC(=O)c2ccc(F)cc2)cc1	SENP7 block 61 | SENP8 confirm inactive | SENP6 conf inactive | SENP7 confirm 69 | Casp3 select 62 | Luc interf inactive
CN1CCc2cc3c(c4c2[C@H]1[C@H](O)c1ccccc1-4)OCO3	SENP6 inh 59 | SENP8 confirm inactive | SENP6 conf 78 | SENP7 confirm 64 | Casp3 select 70 | Luc interf inactive
N/C(=N\N=C\c1cccc(O)c1)c1nonc1N	Platelet DG rel 70.1, SENP8 block-2 94.6, SENP7 block 97.3, SENP6 inh 95.1 | SENP8 confirm 97.1 | SENP6 conf 98.9 | SENP7 confirm 102.4 | Casp3 select 97.7 | Luc interf 94.0
CCOc1ccc(-c2cn3ccccc3n2)cc1	SENP8 block-2 66, SENP7 block 72 (no result: Platelet DG rel) | SENP8 confirm 86 | SENP6 conf 85 | SENP7 confirm 96 | Casp3 select 90 | Luc interf 84
